Laboratory results from PubChem BioAssay (NCATS).
Unmarked numbers belong to inactive results. Calls come from the whole dose curve; as a rule, active = well fitted curve in the direction sought with a large enough effect; inconclusive = small, poorly fitted or top-dose-only effect, or another doubt; inactive = no such curve, though single readings can be large or run the other way.

Assay: Validation qHTS assay for inhibitors of Activation Induced Cytidine Deaminase (AID): UDG Counterscreen signal (AID 1347427); note: 0% is about no effect
Details: biochemical UDG counterscreen, fluorescence signal; series mostly up to 115 µM; activity, negative = inhibition: at the top concentration
Source text: Assay Provider (PI) Patricia Gearhart Ph.D.
National Institute on Aging
National Institute of Health (NIH), Bethesda, MD
Assay Provider (PI) Rahul Kohli Ph.D.
Perelman School of Medicine
University of Pennsylvania, Philadelphia, PA
Activation-Induced Deaminase (AID) is a cytosine deaminase which converts cytosine into uracil within stretches of ssDNA. The presence of uracil in DNA initiates a cascade of mutagenic DNA repair to introduce point mutations and DNA double strand breaks. Specific targeting of AID to the immunoglobulin heavy chain loci (Igh) promotes mutagenesis in the antibody variable region for somatic hypermutation (SHM) or switch regions leading to class switch recombination (CSR). However, AID also plays a role in accumulating unnecessary mutations across the genome. Mis-targeting of AID results in the initiation of tumor development and leads to greater drug resistance among cancer cells when continually expressed. To identify an AID inhibitor, a small molecule library will be screened in collaboration with NCATS core facility at NIH. To confirm biological function, inhibitors will be examined in an in vitro murine B-cell activation assay and subsequent secondary validation screens. Top molecules will be further screened to identify inhibitory efficacy against a wild type primary splenocytes assay. Using these approaches, we hope to identify a small molecule with great efficacy and low toxicity for use as a molecular probe to further characterize AID's intricacies, or even as a therapeutic.
A FRET based analysis of cytosine deamination, was developed to identify potential inhibitors of AID catalytic activity. This screen has two signal output, Read 1 evaluates the AID inhibition response. The second readout (Read 2) evaluates UDG response and is uses as a counterscreen to exclude false positive inhibitors. Inhibition in AID and inactivity in the UDG signal is the desired outcome for this assay.
SEQUENCE No. (e.g., 1, 2, 3, etc.); […] (e.g., Cells, Incubation, Reagent, etc.); VALUE; DESCRIPTION
1a; Reagent; 3 uL; [4/3x] 1 uM AID/2.67 U/mL UDG
1b; Reagent; 3 uL; 2 U/mL UDG
1c; Reagent; 3 uL; 1 uM AID
2a; Compound; 46 nL; Follow-up plates (0.64 uM - 10 mM)
2b; Control; 46 nL; ATA ([…] - 10 mM)
3; Time; 10 min; incubation at room temperature
5; Time; 4 hr; incubation at room temperature
6; Reagent; 4 uL; [2x] 250 mM NaOH
7; Time; 15 sec; centrifuge at 1000 rpm
8; Time; 30 min; incubation at room temperature
9a; Detection; fluorescence (Read 1: AID); EnVision (PerkinElmer) plate reader, 540 excitation and 590 emission filters
9b; Detection; fluorescence (Read 2: UDG); EnVision (PerkinElmer) plate reader, 560 excitation and 665 emission filters
NOTES (numbers refer to sequence above)
1a; Reagents were dispensed in a medium-binding black solid-bottom Greiner plates (789176F) using a BioRptr liquid dispenser. Dispense 3 uL of [4/3x] 1 uM AID (provided by Kohli lab) and [4/3x] 2 U/mL UDG (NEB M0280L) into columns 1, 2, 5 to 48.
1b; Dispense 3 uL of [4/3x] 2 U/mL UDG into column 3.
1c; Dispense 3 uL of [4/3x] 1 uM AID into column 4.
2b; 10 mM Aurintricarboxylic Acid (Sigma A1895) (ATA, 8-point, n = 2, 1:2.5 dilution in column 2) double pin-transferred (Dip Factor = 2) using the Kalypsys (Wako USA) pintool equipped with a 1536 pinhead for a [final] range of 186 nM - 114 uM.
3; Room temperature incubation.
4; Dispense 1 uL of substrate mixture from the Kohli lab [4x] […] DJC20 and [4x] 250 nM DJC23 into columns 1 to 48 .
5; Room temperature incubation.
6; Dispense 4 uL of substrate mixture [2x] 250 mM NaOH into columns 1 to 48.
7; Centrifugation step to remove bubbles.
8; Room temperature incubation
9a; Fluorescence signal (column label AID) was read using the EnVision plate reader. Excitation filter = 540(8) nm, barcode = 311; Emission filter = 590(20) nm, barcode = 217; Mirror = D555, barcode = 405.
9b; Fluorescence signal (column label UDG) was read using the EnVision plate reader. […]

SMILES	activity, negative = inhibition
Cc1cc2c(cc1Cl)N(C(=O)Nc1ccnc3ccccc13)CC2	4.23%
CCCCCCCCCCC(C)(C)C(=O)Nc1c(OC)cc(OC)cc1OC	-6.06%
CC(C)NC[C@H](O)COc1ccc(CC(N)=O)cc1	0.581%
C[N+](C)(C)CC=O	13.5%
C[C@H](NC(=O)/C(C#N)=C/c1ccc(O)c(O)c1)c1ccccc1	-11%
Cn1c(=O)c2c(nc(/C=C/c3cccc(Cl)c3)n2C)n(C)c1=O	-5.83%
NS(=O)(=O)c1cccc2c1c([N+](=O)[O-])cc1nc(O)c(O)nc12	6.35%
O=C1NC(=O)c2cc(Nc3ccccc3)c(Nc3ccccc3)cc21	-9.03%
COc1ccc2c(c1)c(CC(=O)O)c(C)n2Cc1ccc(Cl)cc1	-3.22%
O=c1[nH]c(=S)[nH]c(-c2ccccc2)c1Cc1c(O)ccc2ccccc12	8.3%
CN(CC[C@@H](Oc1ccc(C(F)(F)F)cc1)c1ccccc1)CC(=O)O	11.4%
COc1cc(/C=C(\C#N)C(=O)c2ccc(O)c(O)c2)cc(I)c1O	4.57%
O=C(c1ccc2c(c1)OCCO2)N1CCCCC1	5.86%
C=CCn1c(=O)c2c(nc(-c3ccc(S(=O)(=O)O)cc3)n2C)n(C)c1=O	8.6%
CN(C)CCC(c1ccc(Br)cc1)c1ccccn1 (stereo not given)	3.83%
CC(N)=O	5.6%
S=C(S)N1CCCC1	-3.17%
CCCCCCCC/C=C\CCCCCCCC(=O)NCCc1ccc(O)c(O)c1	-7.98%
c1ccc2c(c1)CC(N1CCN(c3cccc4c3OCCO4)CC1)C2	-11%
C#CCn1c(=O)c2c(ncn2C)n(C)c1=O	8.84%

SMILES	activity, negative = inhibition
N#CC(C#N)=C(N)/C(C#N)=C/c1ccc(O)cc1	11.3%
CN1CC(O)C(O)C(O)C1CO (stereo not given)	14.5%
Nc1nc2ccc(Cl)cc2c2nc(-c3ccco3)nn12	6.92%
CCN(CC)CCCCCCCCOC(=O)c1cc(OC)c(OC)c(OC)c1	8.4%
CC(N)(Cc1ccc(O)cc1)C(=O)O (stereo not given)	5.26%
N[C@@H](CCC(=O)N[C@H](CSN=O)C(=O)NCC(=O)O)C(=O)O	13.1%
CC(C)(C)NCC(O)COc1cccc2[nH]c(=O)[nH]c12 (stereo not given)	4.7%
O=C1OC(=O)C2C3CCC(O3)C12 (stereo not given)	14.3%
CC#CCOC(=O)c1c(C)nc2sc3c(c2c1N)CCC(O)C3 (stereo not given)	-3.78%
C=C(C)C1CC=C(C(=O)O)CC1 (stereo not given)	6.5%
Nc1ccc(N2C(=O)c3ccccc3C2=O)c(Cl)c1	2.28%
CCCc1c(-c2ccc(O)cc2)nn(-c2ccc(O)cc2)c1-c1ccc(O)cc1	17.1%
OC[C@H]1NC[C@@H](O)[C@@H]1O	9.42%
COc1ccc2c(c1)CCC1C2CC[C@@]2(C)C1CC[C@@H]2NCCCCCCN1C(=O)C=CC1=O (stereo not given in full)	6.08%
Cc1cccc(C2CN(C)CCc3c2cc(O)c(O)c3Cl)c1 (stereo not given)	6.73%
CNC(=O)c1cc2c(cn1)[nH]c1ccccc12	4.51%
CN(C)S(=O)(=O)c1ccc2c(c1)/C(=C/c1cc3c([nH]1)CCCC3)C(=O)N2	16.1%
COc1cc(N)c(Cl)cc1C(=O)OCCN1CCCCC1	-1.26%
CCN1C(=O)C=CC1=O	7.32%
CSC(=N)N	9.51%
